# aSyn UTR act: Activators working through SNCA 5'UTR binding (MLPCN) | alpha-synuclein 5'UTR reporter, activators screen | activity score, % (tested at 7.5 µM), hits read low | 7.1% of 300,000 active | AID 1814; in the data active means activity score below about -60%
# * hit, by the source's call. Only a sample is shown.
SMILES,aSyn UTR act
Brc1ccc(C2=Nn3c(nnc3-c3n[nH]c4c3CCC4)SC2)cc1,86.0
O=C(CN1CCCC1)Nc1ccc(NC(=O)Nc2ccccc2Cl)cc1,-126.4*
O=C(c1cc(-c2cccs2)on1)N1CCOCC1,-169.3*
COc1ccc2c(c1)c(/C=N/Nc1ccc(C(=O)O)cc1)c(C)n2C,-75.0*
CC(=O)NCCC1CCCCN1C(=O)c1cc(COc2cc(C)ccc2C)on1 (stereo not given),-144.1*
Cc1ccc2nc(-c3ccc(NC(=S)NC(=O)C(C)C)cc3)sc2c1,-207.7*
O=C(NCC1CCCO1)Nc1ccc(Cl)cc1 (stereo not given),-73.0*
Cn1c2c(c(=O)[nH]c1=O)C(c1ccc(O)cc1)C1=C(N2)c2ccccc2C1=O (stereo not given),-66.8*
CCCCCCCCCn1ccc(=N)cc1,81.9
Oc1ccccc1CNc1ccc(Br)cn1,-300.0*
CCOC(=O)c1c(NC(=O)CSc2nc3ccccc3o2)sc(C(C)=O)c1C,-62.8*
CC(=O)c1sc(NC(=O)c2ccc(C)c(C)c2)nc1C,-86.3*
O=C(N=Nc1c(O)[nH]c2ccccc12)c1cccs1,-74.3*
c1ccc(-n2ncc3c(N4CCCCC4)ncnc32)cc1,94.5
CCOC(=O)C1=C(N)n2c(s/c(=C/c3ccco3)c2=O)=C(C(=O)OC)C1c1ccco1 (stereo not given),-65.6*
CN(C)c1ccc(/C=N/NC(=O)c2cc(-c3ccc4c(c3)OCO4)n[nH]2)cc1,-137.0*
Cc1cc(C(=O)N/N=C/c2ccc3c(c2)OCO3)c(C)o1,-105.0*
Cn1ccs/c1=N\C(=O)Nc1cccc(C(F)(F)F)c1,-109.2*
COCc1cc(C)nc(SCC(=O)Nc2ccc(C)c(C)c2)c1C#N,-136.0*
Cc1nc(NC(=S)Nc2ccccc2)sc1C,-165.6*
COc1ccc(C(=O)c2c(C(F)(F)F)oc3c2C(=O)c2ccccc2C3=O)cc1OC,111.2
N#Cc1cccc(NC(=O)CSc2nnc(-c3n[nH]c4ccccc34)o2)c1,-276.5*
Cn1c(C(=O)N/N=C/c2ccccc2)cc2ccccc21,-108.2*
COc1cc(-c2cc(=O)c3c(O)cc(O)cc3o2)ccc1O,-79.0*
COc1ccc(/C=C/C(=O)Nc2ccccc2)cc1OC,-140.3*
SMILES,aSyn UTR act
Cc1ccc(/C=C2\SC(=S)N(CCC(=O)N3CCOCC3)C2=O)cc1,-63.8*
O=C(Nc1ccc(F)cc1)c1ccc(NC(=O)C2CCCO2)cc1 (stereo not given),-128.1*
CCSc1nnc(NC(=O)c2csc(C)c2)s1,-175.7*
O=C(N/N=C/c1cc([N+](=O)[O-])ccc1Cl)c1cnccn1,81.1
Cc1ccccc1OCC(=O)O/N=C(\N)c1ccncc1,-102.7*
Cc1cccc(OCc2cc(-c3ccccc3)no2)c1C,-112.3*
O=C(NCc1ccccc1)c1cccc(COc2ccccc2Cl)c1,-87.1*
O=c1c2oc3nc4c(cc3c2ncn1CCCc1ccccc1)CCCC4,-105.1*
Nc1nc(SCc2ccccc2)[nH]c(=O)c1-c1ccccc1,-98.6*
O=C(/C=C/c1cccs1)Nc1nncs1,-161.8*
Cc1cccc(-c2nc(C#N)c(NCC3CCCO3)o2)c1 (stereo not given),-112.0*
CCC(=O)Nc1nonc1-c1nc2ccccc2n1Cc1cccc2ccccc12,67.3
Cn1ccnc1SCC(=O)Nc1nc2ccccc2s1,-124.7*
O=[N+]([O-])c1cccc(-c2nc(-c3ccccc3)no2)c1,-133.9*
CCOC(=O)c1ccc(NC(=O)C2CC3CCC2C3)cc1 (stereo not given),-128.2*
Cc1cccc(-c2cc3nc4c(c(NCc5ccco5)n3n2)CCCC4)c1,-92.5*
CCOC(=O)/C(C#N)=C(C)/C=C1\Sc2ccccc2N1CC,-105.5*
c1csc(CSc2nc3ccccc3s2)c1,-279.9*
Cc1cccc(N2CCN(C(=O)CCCOc3ccccc3)CC2)c1C,-85.9*
C#Cc1cccc(NC(=O)c2ccc(Cl)cc2Cl)c1,-185.2*
O=C(Nc1ccc(C(=O)N2CCCC2)cc1)c1ccc2c(c1)OCO2,-68.6*
CCCn1cnc2cc(NCc3cccs3)ccc21,-161.1*
Cc1csc2ncc(C(=O)Nc3ccc4c(c3)OCCO4)c(=O)n12,-169.2*
CCOc1ccc(-c2cc(CCCC(=O)NCCc3ccc(OC)c(OC)c3OC)no2)cc1,56.6
CC1CCN(C(=O)CCN2C(=O)/C(=C/c3cccs3)SC2=S)CC1,-74.7*
SMILES,aSyn UTR act
C=CCC1(CC=C)CCCN1C(=O)C1CCC(=O)N(CCc2ccc(OC)cc2)C1 (stereo not given),-209.6*
Cc1ccc(/C=N/Nc2nnc(Cl)c3ccccc23)cc1,-156.7*
CC(C)C(=O)Nc1ccc2nn(-c3ccc(F)cc3)nc2c1,-71.1*
Cc1ccccc1NC(=O)Nc1nc2ccc(S(C)(=O)=O)cc2s1,-85.3*
CCc1noc(C)c1C(=O)Nc1nc(-c2cccs2)cs1,-66.0*
CCOC(=O)c1snc(C(=O)NC2CCCCC2)c1N,-150.3*
CC(C)c1ccc(Nc2nc(CC(=O)O)cs2)cc1,-77.0*
Nc1c(C(=O)NCc2ccco2)sc2nc3c(cc12)C(=O)CCC3,-94.4*
CC(C)S(=O)(=O)c1csc(C(=O)Nc2ccc(F)cc2)c1N,-100.0*
